Screening results (PubChem BioAssay)
Tau fibril FP: blocks human tau fibril formation measured by polarization | P10636 | Potency, µM (highest dose often 57.7 µM), hits mostly inhibitors | K18 P301L tau heparin fibrillization, Alexa594 FP, 6 h | 280,000 tested, 0.39% active; note: nearly all actives have a fitted effect of over 55% in size
Target sequence (P10636 561-689 P618L limits assumed): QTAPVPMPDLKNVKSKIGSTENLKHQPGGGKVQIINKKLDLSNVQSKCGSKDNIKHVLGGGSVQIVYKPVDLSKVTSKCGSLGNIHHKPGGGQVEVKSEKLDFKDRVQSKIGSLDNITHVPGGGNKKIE
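Human tau K18 […] P301L fragment, 15 uM unlabeled plus 0.24 uM Alexa 594-labeled tau (final), with compound and 20 uM heparin in 100 mM sodium acetate pH 7; 6 hr at 37 C, then Alexa 594 FP read.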
Tau ThT inhib: blocks human tau fibril formation measured by thioflavin T; P10636; recombinant tau K18 P301L, heparin-induced fibrillization, ThT fluorescence; Potency, µM (series often up to 57.4 µM), usual class: inhibitors; 270,000 tested, 2.1% active; note: nearly all actives have a fitted effect of over 55% in size
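Recombinant human tau K18 fragment […] carrying P301L, 15 uM unlabeled plus 0.24 uM Alexa 594-labeled, was fibrillized with 20 uM heparin in 100 mM sodium acetate pH 7 for 6 hr at 37 C; 30 uM ThT fluorescence read after 1 hr.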
Tau fluor cs: counter-screen for tau fibril formation inhibitors | 280,000 tested, 0.93% active | Potency, µM (titrated, usually from 57.7 µM) | tau K18 P301L Alexa594 fluorescence, heparin fibrillization; note: nearly all actives have a fitted effect of over 55% in size
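Human tau K18 P301L (15 uM unlabeled, 0.24 uM Alexa 594-labeled) in 100 mM sodium acetate pH 7 with 20 uM heparin, 6 hr at 37 C. ThT 30 uM added, 1 hr ambient; Alexa 594 FP and total fluorescence read at 555/632 nm.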
Gal4-VP16 FLuc: inhibits Gal4-VP16 luciferase reporter, ROR gamma counter-screen; Drosophila S2 Gal4-VP16 UAS-luciferase, luminescence, 20 h; Potency, µM (titrated, usually from 53.6 µM), most hits filed as inhibitors; 310,000 tested, 3.5% active;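 note: Gal4-VP16 expression switched on by copper sulfate through the metallothionein promoter; nearly all actives have a fitted effect of over 50% in size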
RORg inh: inhibitors of mouse ROR gamma transcriptional activity. P51450. Drosophila S2 Gal4-RORgamma UAS-luciferase reporter, 20 h. Potency, µM (doses to about 53.6 µM), hits mostly inhibitors. 310,000 tested, 5.4% active. AID 2551; note: nearly all actives have a fitted effect of over 60% in size
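Luminescence from a UAS-regulated Photinus luciferase reporter in stably transfected Drosophila Schneider cells is measured; decreased signal marks ROR gamma inhibition. Fusion expression is induced by 700 uM copper sulfate for 20 hr.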
Numbers stand for hits; [ ] = remark or other dose. Shown are actives, neighbours in structure and some others; about 7.3% of the full set was active somewhere. Calls come from the whole dose curve; as a rule, active = well fitted curve in the direction sought with a large enough effect; inconclusive = small, poorly fitted or top-dose-only effect, or another doubt; inactive = no such curve, though single readings can be large; an effect the other way counts as inactive or inconclusive.

Screening CC(=O)Nc1ccc(S(=O)(=O)NC2=C(N3CCN(C)CC3)C(=O)c3ccccc3C2=O)cc1 returned Gal4-VP16 FLuc inactive and RORg inh 13µM.
CCCCCCc1cc2cc(C(=O)NCc3ccccc3)c(=N)oc2cc1O was read as Tau fibril FP inactive, Tau ThT inhib inactive, Tau fluor cs inactive, Gal4-VP16 FLuc inconclusive and RORg inh inconclusive.
`O=C(Cc1ccccc1)Nc1nnc(-c2ccccc2)o1` gave Gal4-VP16 FLuc 3.5µM and RORg inh 1.1µM.
Screening Cc1ccccc1NC(=S)NC1CCN(Cc2ccccc2)CC1 returned Tau fibril FP inactive, Tau ThT inhib inactive, Tau fluor cs inactive, Gal4-VP16 FLuc inconclusive and RORg inh 18µM.
Screening Cc1ccc(S(=O)(=O)N(CC(=O)NCCSc2ccccn2)c2ccccc2F)cc1 returned Gal4-VP16 FLuc inconclusive and RORg inh inactive.
Screening Cc1ccc(OCCCC(=O)Nc2nc3ccccc3[nH]2)cc1 returned Tau fibril FP inactive, Tau ThT inhib inactive, Tau fluor cs inactive, Gal4-VP16 FLuc inactive and RORg inh 6.31µM.
Cc1ccc(C)c(OCc2cc(C(=O)N3CCc4sccc4C3)no2)c1 was read as Gal4-VP16 FLuc inconclusive and RORg inh 2µM.
O=[N+]([O-])c1ccccc1S(=O)(=O)Nc1ccn(Cc2c(F)cccc2Cl)n1 was read as Gal4-VP16 FLuc inactive and RORg inh inactive.
For Cc1nc2cc(NS(=O)(=O)c3c(C)c(C)cc(C)c3C)ccc2s1 the results were Tau fibril FP inactive, Tau ThT inhib inactive, Tau fluor cs inactive, Gal4-VP16 FLuc 11µM and RORg inh inconclusive.
`CCc1cccc(NC(=O)Cn2cc(C=O)c3ccccc32)c1` gave Tau fibril FP inactive, Tau ThT inhib inactive, Tau fluor cs inactive, Gal4-VP16 FLuc inactive and RORg inh inconclusive.
For Cc1ccc(/C=N/Nc2nncn2N)cc1 the results were Gal4-VP16 FLuc 13µM and RORg inh inconclusive.
Screening N=C1SC(c2ccccc2)C(=O)N1c1ncc(Cc2ccccc2Cl)s1 (configuration not stated) returned Tau fibril FP inactive, Tau ThT inhib inconclusive, Tau fluor cs inactive, Gal4-VP16 FLuc 1.3µM and RORg inh 1.4µM.
Screening Cc1cc(C)nc(Nc2ccc(C(=O)O)cc2)n1 returned Tau fibril FP inactive, Tau ThT inhib inactive, Tau fluor cs inactive, Gal4-VP16 FLuc inconclusive and RORg inh inactive.
COCCn1c(=S)[nH]c2cc(C(=O)N(CCO)Cc3ccccc3)ccc2c1=O was read as Gal4-VP16 FLuc inconclusive and RORg inh 11.2µM.
`Oc1ccc(CNc2ccccc2F)c2cccnc12` gave Tau fibril FP inactive, Tau ThT inhib inconclusive, Tau fluor cs inactive, Gal4-VP16 FLuc inconclusive and RORg inh 10µM.
`O=C(COC(=O)c1ccccc1C(=O)c1ccc(Cl)c([N+](=O)[O-])c1)NC1CCCCCC1` gave Tau fibril FP inactive, Tau ThT inhib inconclusive, Tau fluor cs inconclusive, Gal4-VP16 FLuc inconclusive and RORg inh 4.5µM.
Cc1cc2c(sc3c(C)ccc(C)c32)c(C)n1 was read as Tau fibril FP inactive, Tau ThT inhib inconclusive, Tau fluor cs inactive, Gal4-VP16 FLuc inactive and RORg inh 17.8µM.
CCOc1cc(/C=N/Nc2nc(N3CCCC3)nc(N3CCCC3)n2)ccc1O was read as Tau fibril FP inactive, Tau ThT inhib inconclusive, Tau fluor cs inconclusive, Gal4-VP16 FLuc 5µM and RORg inh 5.6µM.
CCOC(=O)c1c(NC(=O)CCC(=O)O)sc2c1CC(C)(C)OC2 was read as Tau fibril FP inactive, Tau ThT inhib inactive, Tau fluor cs inactive, Gal4-VP16 FLuc inactive and RORg inh inconclusive.
`S=C(Nc1ccc(Cl)cc1)NC1CCN(Cc2ccccc2)CC1` gave Tau fibril FP inconclusive, Tau ThT inhib inactive, Tau fluor cs inactive, Gal4-VP16 FLuc inconclusive and RORg inh 18µM.
O=C(Nc1ccc2c(c1)N(C1CCCC1)C(=O)c1ccccc1S2)c1ccccc1 was read as Tau fibril FP inconclusive, Tau ThT inhib inactive and Tau fluor cs inactive.
For COc1cccc([C@@H]2Oc3ccc(OC)cc3C[C@H]2OC(=O)Nc2ccc(OC(F)F)cc2)c1 the results were Tau fibril FP inconclusive, Tau ThT inhib inactive, Tau fluor cs inconclusive, Gal4-VP16 FLuc inactive and RORg inh inconclusive.
For O=C(Nc1nccs1)c1ccc(S(=O)(=O)NCc2cccs2)cc1 the results were Tau fibril FP inactive, Tau ThT inhib inconclusive, Tau fluor cs inactive, Gal4-VP16 FLuc inconclusive and RORg inh inconclusive.
